Experimental data reported in PubChem BioAssay AID493188 (National Center for Advancing Translational Sciences (NCATS), 2011).
Inconclusive results are not listed. A number with no mark means an inactive call. Activity calls are given as the source filed them. Calls follow the shape of the dose curve; as a rule, active = well fitted inhibition curve with a large enough effect; inconclusive = small, poorly fitted or top-dose-only effect; inactive = flat fitted curve, though single readings scatter.

The compounds below were run against Galactokinase (Homo sapiens) (UniProt P51570) (assay: Confirmation Assay for Inhibitors of Human Galactokinase (GALK): SAR round 2). Conditions: Recombinant GALK, Kinase-Glo ATP depletion luminescence; series mostly up to 57.5 µM; activity, negative = inhibition: at the top concentration.
Sequence of Galactokinase (Homo sapiens) (P51570 whole entry, looked up): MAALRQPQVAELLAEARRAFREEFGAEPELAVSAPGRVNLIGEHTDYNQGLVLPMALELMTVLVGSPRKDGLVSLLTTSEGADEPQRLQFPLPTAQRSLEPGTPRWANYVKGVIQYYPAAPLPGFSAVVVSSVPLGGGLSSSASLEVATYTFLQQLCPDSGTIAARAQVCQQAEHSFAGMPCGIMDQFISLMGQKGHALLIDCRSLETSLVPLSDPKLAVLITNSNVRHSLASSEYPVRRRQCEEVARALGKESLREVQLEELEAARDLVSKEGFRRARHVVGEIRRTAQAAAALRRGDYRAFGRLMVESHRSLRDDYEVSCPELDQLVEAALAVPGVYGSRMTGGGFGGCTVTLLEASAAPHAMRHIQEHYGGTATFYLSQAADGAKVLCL
Source text: NIH Molecular Libraries Probe Production Centers Network [MLPCN] NIH Chemical Genomics Center [NCGC] MLPCN Grant: R03 MH085689-01 Assay Submitter (PI): Kent Lai (University of Utah School of Medicine, 50 N Mario Capecchi Drive, Salt Lake City, UT 84132) NCGC Assay Overview Inherited deficiency of galactose-1-phosphate uridyltransferase (GALT) can result in a potentially lethal disorder called Classic Galactosemia (OMIM 230400). Several lines of evidence indicate that an elevated level of galactose-1-phosphate (gal-1-p), the product of galactokinase (GALK), is a major, if not sole, pathogenic mechanism in patients with classic galactosemia. Therefore, finding inhibitors of GALK is a potential novel therapy for this inherent metabolic disease and is the long term goal of this project. Active compounds observed in the qHTS GALK assay (AID: 1868) were cherry picked and re-screened for validation. GALK (provided by Kent Lai) was assayed using ATP and D-(+)-Galactose (Sigma-Aldrich cat# G0750) as substrates. Promega Kinase-Glo Plus (cat# V3774) technology was used to detect the residual ATP following kinetic reaction. Briefly, the Kinase-Glo Plus contains Ultra-Glo [1] luciferase and D-luciferin which generates a bioluminescence signal from the remaining ATP. Kinase reactions with and without GALK were used as negative and positive controls together with Protein Tyrosine Phosphatase CD45 inhibitor (EMD Bioscience cat# 540215) which is shown to inhibit GALK activity.
NCGC Assay Protocol Summary: Three uL/well of ATP-buffer solution (35 uM ATP, 20mM HEPES pH8.0, 5 mM MgCl2, 60 mM NaCl, 1 mM DTT, 0.01% BSA final concentration) was dispensed into 1536-well, assay plates (Greiner, solid white medium-binding plates) with Aurora Discovery BioRAPTR Flying Reagent Dispenser (FRD; Beckton-Dickenson). Compound and control solution (23 nL) was transferred to the assay plate using the Kalypsys 1536-pin tool apparatus. One uL/well GALK-galactose solution (5 nM GALK, 100 uM galactose, 20 mM HEPES pH8.0, 5 mM MgCl2, 60 mM NaCl, 1 mM DTT, 0.01% BSA final concentration) was then added using the FRD yielding a total kinase reaction volume of 4 uL/ well. After 1 hour of room temperature incubation, 4 uL Kinase-Glo Plus reagent was added for a final assay volume of 8 uL/well. Luminescence was detected with the ViewLux plate reader (Perkin Elmer, Waltham, MA) after 2 min incubation using a 1 sec exposure time and 2x binning.

Compound	activity, negative = inhibition	Potency
Cc1nc(Nc2nc3ccccc3o2)nc2c1CCCC2	0.459%	–
O=C1CCCC2=C1C(c1ccccc1Cl)N=C(Nc1nc3ccccc3o1)N2 (configuration not stated)	–	2.66 µM (active)
O=C1CCCC2=C1C(c1ccccc1C(F)(F)F)N=C(Nc1nc3ccccc3o1)N2 (configuration not stated)	–	12.2 µM (active)
O=C1CCCC2=C1C(c1ccccc1)N=C(Nc1nc3ccccc3o1)N2 (configuration not stated)	–	34.3 µM (active)
Cc1ccc(N(CC(=O)Nc2ccc(OC(F)(F)F)cc2)S(=O)(=O)c2c(C)noc2C)cc1	-9.27% [at 115 µM]	–
O=C1CCCC2=C1[C@@]1(CCC(c3ccccc3)C1)N=C(Nc1nc3ccccc3o1)N2 (some centres not stated)	-7.78%	–
Cc1ccc(C2N=C(Nc3nc4ccccc4o3)NC3=C2C(=O)CCC3)s1 (configuration not stated)	–	61.1 µM (active)
CC(C)(C)C(=O)Nc1ccc2c(c1)C(=O)C(=O)c1ccccc1-2	–	2.59 µM (active)
O=C1CCCC2=C1C(c1ccncc1Cl)N=C(Nc1nc3ccccc3o1)N2 (configuration not stated)	–	15.3 µM (active)
COc1cccc(C2N=C(Nc3nc4ccccc4o3)NC3=C2C(=O)CCC3)c1 (configuration not stated)	–	18.8 µM (active)
CC(C)c1nc(Nc2nc3ccccc3o2)nc2c1CCCC2	-1.14%	–
O=C1CCCC2=C1C(c1cccc(Oc3ccccc3)c1)N=C(Nc1nc3ccccc3o1)N2 (configuration not stated)	-10.9% [at 172 µM]	–
